Assay results taken from PubChem BioAssay.

System: XIP peptide (Xip251-270) binding
Assay: XIP fragment 251-270 binding compounds – biochemical, small-molecule microarray, fluorescence 635/667 nm, 0.1 µg/mL protein, primary screen (AID 1182)
Conditions: fluorescent protein binding, 635 nm, higher = more signal, called active from +8 up or from −8 down

Composite z-score, inactive:
CC(C)OC(=O)C=C1C[C@@H](c2ccc(C#N)cc2)O[C@@H](c2ccc(C#N)cc2)O1 1.1
COC(=O)C1(C)C=C2C(=C(c3ccccc3)C(=O)C2C)CN1 (centres undefined) -0.21
C=C(COC)/C(=C/C[C@H](OC(=O)c1ccncc1)c1ccc(CO)o1)c1cc(C(=O)OC)ccc1OC -0.222
CC(C)=C1C(=O)C(c2ccccc2)=C2CN3C(=O)N(CCc4ccccc4)C(=O)[C@]3(Cc3ccc(F)cc3)[C@H]21 -0.391
O=C1NC(=O)C2C1C=CC(C(O)Cc1ccccc1)N2Nc1ccccn1 (centres undefined) -0.0757
CC(C)(C)N1CC=CC23O[C@@H]4C=CCCOC(=O)C4[C@H]2C(=O)N(CCCCCO)[C@@H]3C1=O (some centres undefined) 0.615
CN(C)c1ccc(C(O)C2C=CC3C(=O)N(c4ccccc4)C(=O)C3N2Nc2ccccc2F)cc1 (centres undefined) 0.324
CC(C)(C)OC(=O)CC[C@]1(C(=O)NCc2ccccc2)N=C(c2ccc(OCCCO)cc2)O[C@H]1c1ccccc1 0.124
COC(=O)[C@]1(CO)N=C(c2ccc(OCCCO)cc2)O[C@@H]1c1ccccc1N=[N+]=[N-] 0.816
COC(=O)[C@@]1(Cc2ccc(F)cc2)[C@H]2c3cc(C(=O)N(C)C)n(Cc4ccc(OC)c(OC)c4)c3C[C@H]2CN1C(=O)c1ccccc1 0.316
CCOc1ccc(N2C(=O)/C(=C/C=C/c3ccccc3OC)S(=O)(=O)C2c2cccc([N+](=O)[O-])c2)cc1 (centres undefined) -0.735
CN(C)CCCNC(=O)[C@@H]1c2ccccc2C(=O)N(Cc2cc(F)cc(C(F)(F)F)c2)[C@H]1c1ccc(CO)cc1 0.782
CC(C)(C)OC(=O)CC[C@]1(C(N)=O)COC(c2ccc(OCCCO)cc2)=N1 2.48
CCCCCN1CC=CC23O[C@@H]4C=CCOC(=O)[C@@H]4[C@H]2C(=O)N(C(CO)C(C)C)[C@@H]3C1=O (some centres undefined) 0.824
C=C(/C(=C/C[C@@H](OC(=O)c1ccncc1)c1ccc(OCCO)cc1)c1cnc2ccccc2c1)C(C)C -0.214
O=C1O[C@@H](c2ccccc2)[C@@H](c2ccccc2)N2[C@@H](c3ccc(OCCO)cc3)[C@]3(C(=O)Nc4ccc(C#CCCO)cc43)[C@@H](C(=O)N3CCCCCCC3)[C@H]12 2.93
Cc1ccc(C2CC=C(C(=O)O)CN2S(=O)(=O)c2ccc(C)cc2)cc1 (centres undefined) 0.911
Cc1ccc(S[C@]2(C(=O)O)CC(=O)N(Cc3ccccc3)[C@@H]2c2ccc(CO)cc2I)cc1 0.233
CCOC(=O)C[C@H]1[C@H](OC(=O)c2ccc(C(=O)c3ccccc3)cc2)[C@@H](NC(=O)c2ccc(-c3ccccc3)cc2)c2cc(OCCCO)ccc2N1C(=O)c1ccc2ccccc2n1 1.25
C=CCN1C(=O)[C@]2(O[C@H](CCn3cc(CCO)nn3)[C@@H]([Si](C)(C)c3ccc(OC)cc3)[C@@H]2C)c2cc(N3CCOC3=O)ccc21 0.0616
CN(C)C(=O)[C@@]1(Cc2ccccc2)N=C(c2ccc(OCCCO)cc2)O[C@H]1c1ccccc1CN=[N+]=[N-] 2.74
COc1ccc([Si](C)(C)[C@H]2[C@H](CC(=O)N3CCC[C@H]3CO)O[C@@]3(C(=O)N(Cc4cccc(N5C(=O)COc6ccccc65)c4)c4ccccc43)[C@@H]2C)cc1 0.422
COCCCNC(=O)[C@@]1(CCS(=O)(=O)c2ccccc2)N=C(c2ccc(OCCCO)cc2)O[C@H]1c1ccccc1 1.3
COCCCNC(=O)[C@]1(Cc2ccccc2)N=C(c2ccc(OCCCO)cc2)O[C@@H]1c1ccccc1 2.03
COc1ccccc1CN1C(=O)c2ccccc2[C@@]2(Cc3ccccc3N(C(C)C)C2=O)[C@@H]1c1ccc(CO)cc1 0.496
CC(C)N1CC=CC23O[C@@H]4C=CCCOC(=O)C4[C@H]2C(=O)N(CCCCCCO)[C@@H]3C1=O (some centres undefined) -0.543
CCCNC(=O)[C@@H]1c2ccccc2C(=O)N(c2ccc(C)cn2)[C@H]1c1ccc(CO)cc1 -0.239
CCCNC(=O)[C@@H]1c2ccccc2C(=O)N(Cc2ccccc2Cl)[C@H]1c1ccc(CO)cc1 -0.101
O=C1C[C@]2(c3ccc([N+](=O)[O-])cc3)C(=O)N(CCN3CCOCC3)c3cc(CO)ccc3[C@H]2N1CC12CC3CC(CC(C3)C1)C2 0.288
